From the supplement of paper PMC10849652 come the findings set out here.

The full data set covers some 7,900 targets. This sample favours those with a hit. About 0.6% of all pairs of compound and target were hits. Values without a mark were called inactive.

Sequence of UniProt Q8IWY9 (Q8IWY9 whole entry, looked up): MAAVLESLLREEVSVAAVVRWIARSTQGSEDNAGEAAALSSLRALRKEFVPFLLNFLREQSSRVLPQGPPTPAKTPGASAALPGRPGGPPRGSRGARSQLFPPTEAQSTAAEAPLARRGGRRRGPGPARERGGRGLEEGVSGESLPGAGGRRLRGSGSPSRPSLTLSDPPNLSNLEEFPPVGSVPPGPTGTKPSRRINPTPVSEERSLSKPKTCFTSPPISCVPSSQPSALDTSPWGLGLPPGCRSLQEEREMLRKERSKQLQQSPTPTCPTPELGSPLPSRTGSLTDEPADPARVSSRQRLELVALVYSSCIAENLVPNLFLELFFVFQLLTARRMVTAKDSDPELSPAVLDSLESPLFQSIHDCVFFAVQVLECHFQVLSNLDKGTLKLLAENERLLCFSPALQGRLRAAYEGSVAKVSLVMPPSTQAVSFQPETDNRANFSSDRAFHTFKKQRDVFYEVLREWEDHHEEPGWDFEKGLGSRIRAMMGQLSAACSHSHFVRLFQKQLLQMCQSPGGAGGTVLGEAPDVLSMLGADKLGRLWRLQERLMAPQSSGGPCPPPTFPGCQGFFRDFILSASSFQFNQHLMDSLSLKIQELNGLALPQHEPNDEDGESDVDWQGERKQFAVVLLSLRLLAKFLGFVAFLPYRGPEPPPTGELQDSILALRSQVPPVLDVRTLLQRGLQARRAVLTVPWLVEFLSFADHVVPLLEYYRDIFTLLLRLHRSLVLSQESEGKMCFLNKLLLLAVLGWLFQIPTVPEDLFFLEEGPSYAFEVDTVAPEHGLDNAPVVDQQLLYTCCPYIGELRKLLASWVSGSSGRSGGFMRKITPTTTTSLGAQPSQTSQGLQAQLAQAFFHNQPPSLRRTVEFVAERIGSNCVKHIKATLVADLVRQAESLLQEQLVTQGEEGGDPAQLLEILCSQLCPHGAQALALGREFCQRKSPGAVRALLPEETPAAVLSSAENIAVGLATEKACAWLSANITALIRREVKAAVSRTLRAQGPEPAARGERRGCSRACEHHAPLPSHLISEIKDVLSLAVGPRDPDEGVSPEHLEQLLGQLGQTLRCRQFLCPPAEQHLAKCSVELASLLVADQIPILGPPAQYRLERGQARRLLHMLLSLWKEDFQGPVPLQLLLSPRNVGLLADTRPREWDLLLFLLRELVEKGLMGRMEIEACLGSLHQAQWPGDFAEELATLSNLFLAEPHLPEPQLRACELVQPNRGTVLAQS
Sequence of UniProt O95628 (O95628 whole entry, looked up): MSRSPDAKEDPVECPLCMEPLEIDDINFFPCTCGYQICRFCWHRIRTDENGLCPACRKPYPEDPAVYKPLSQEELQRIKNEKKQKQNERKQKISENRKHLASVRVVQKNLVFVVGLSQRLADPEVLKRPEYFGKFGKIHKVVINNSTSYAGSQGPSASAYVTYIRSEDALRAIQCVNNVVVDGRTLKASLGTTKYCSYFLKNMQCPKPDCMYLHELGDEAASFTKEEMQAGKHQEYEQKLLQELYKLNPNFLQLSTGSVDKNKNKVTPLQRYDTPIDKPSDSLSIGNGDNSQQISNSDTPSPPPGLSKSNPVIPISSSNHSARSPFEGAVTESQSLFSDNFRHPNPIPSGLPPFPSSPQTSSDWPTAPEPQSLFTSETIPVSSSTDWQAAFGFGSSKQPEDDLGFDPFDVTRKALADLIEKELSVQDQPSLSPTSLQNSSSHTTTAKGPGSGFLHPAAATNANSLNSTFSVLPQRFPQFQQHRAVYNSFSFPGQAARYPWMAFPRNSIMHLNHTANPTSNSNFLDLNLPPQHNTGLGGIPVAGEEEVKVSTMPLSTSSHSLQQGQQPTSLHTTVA
Sequence of UniProt Q9Y3X0 (Q9Y3X0 whole entry, looked up): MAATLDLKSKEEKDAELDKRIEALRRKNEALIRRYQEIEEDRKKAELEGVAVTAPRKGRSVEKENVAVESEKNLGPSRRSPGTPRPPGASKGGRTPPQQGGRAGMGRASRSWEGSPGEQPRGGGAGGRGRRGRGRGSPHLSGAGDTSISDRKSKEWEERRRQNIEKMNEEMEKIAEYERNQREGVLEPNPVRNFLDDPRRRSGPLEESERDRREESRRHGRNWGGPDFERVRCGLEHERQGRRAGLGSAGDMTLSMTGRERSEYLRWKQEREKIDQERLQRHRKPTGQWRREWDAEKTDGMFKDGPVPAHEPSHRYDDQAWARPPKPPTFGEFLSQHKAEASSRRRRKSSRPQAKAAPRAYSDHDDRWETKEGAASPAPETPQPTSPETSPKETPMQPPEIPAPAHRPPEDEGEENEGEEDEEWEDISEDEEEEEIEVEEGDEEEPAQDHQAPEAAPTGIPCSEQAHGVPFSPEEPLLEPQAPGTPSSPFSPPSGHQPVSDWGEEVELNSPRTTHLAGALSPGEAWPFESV
Sequence of UniProt P41240 (P41240 whole entry, looked up): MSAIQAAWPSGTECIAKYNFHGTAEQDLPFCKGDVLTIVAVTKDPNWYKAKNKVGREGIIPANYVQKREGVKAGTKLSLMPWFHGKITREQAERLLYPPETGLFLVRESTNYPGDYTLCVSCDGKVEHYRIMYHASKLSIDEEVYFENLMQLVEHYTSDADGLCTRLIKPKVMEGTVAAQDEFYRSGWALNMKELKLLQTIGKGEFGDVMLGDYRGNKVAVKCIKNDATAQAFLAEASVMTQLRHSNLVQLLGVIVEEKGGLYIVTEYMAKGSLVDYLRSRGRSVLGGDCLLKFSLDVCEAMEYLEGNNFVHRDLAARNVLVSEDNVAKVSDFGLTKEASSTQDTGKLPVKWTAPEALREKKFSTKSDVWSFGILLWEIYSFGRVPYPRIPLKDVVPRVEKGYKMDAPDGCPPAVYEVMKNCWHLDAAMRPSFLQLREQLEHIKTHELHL
Sequence of UniProt Q5T6V5 (Q5T6V5 whole entry, looked up): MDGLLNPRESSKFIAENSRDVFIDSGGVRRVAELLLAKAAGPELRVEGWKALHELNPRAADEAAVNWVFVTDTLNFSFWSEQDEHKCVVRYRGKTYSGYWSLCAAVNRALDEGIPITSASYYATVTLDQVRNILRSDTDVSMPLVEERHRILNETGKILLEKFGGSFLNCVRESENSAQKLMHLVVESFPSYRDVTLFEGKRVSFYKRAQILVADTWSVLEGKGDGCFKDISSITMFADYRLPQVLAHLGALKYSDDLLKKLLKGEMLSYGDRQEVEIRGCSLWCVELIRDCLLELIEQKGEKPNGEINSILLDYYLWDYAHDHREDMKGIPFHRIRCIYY
Sequence of UniProt P16152 (P16152 whole entry, looked up): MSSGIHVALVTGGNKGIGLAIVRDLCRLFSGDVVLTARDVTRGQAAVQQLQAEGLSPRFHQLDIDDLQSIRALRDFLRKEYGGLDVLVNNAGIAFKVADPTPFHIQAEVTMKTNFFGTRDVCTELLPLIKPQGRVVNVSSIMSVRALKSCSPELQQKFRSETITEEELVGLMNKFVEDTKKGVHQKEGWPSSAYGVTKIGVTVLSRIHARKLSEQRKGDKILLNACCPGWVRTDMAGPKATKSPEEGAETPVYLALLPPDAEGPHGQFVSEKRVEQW
Sequence of UniProt Q96JB5 (Q96JB5 whole entry, looked up): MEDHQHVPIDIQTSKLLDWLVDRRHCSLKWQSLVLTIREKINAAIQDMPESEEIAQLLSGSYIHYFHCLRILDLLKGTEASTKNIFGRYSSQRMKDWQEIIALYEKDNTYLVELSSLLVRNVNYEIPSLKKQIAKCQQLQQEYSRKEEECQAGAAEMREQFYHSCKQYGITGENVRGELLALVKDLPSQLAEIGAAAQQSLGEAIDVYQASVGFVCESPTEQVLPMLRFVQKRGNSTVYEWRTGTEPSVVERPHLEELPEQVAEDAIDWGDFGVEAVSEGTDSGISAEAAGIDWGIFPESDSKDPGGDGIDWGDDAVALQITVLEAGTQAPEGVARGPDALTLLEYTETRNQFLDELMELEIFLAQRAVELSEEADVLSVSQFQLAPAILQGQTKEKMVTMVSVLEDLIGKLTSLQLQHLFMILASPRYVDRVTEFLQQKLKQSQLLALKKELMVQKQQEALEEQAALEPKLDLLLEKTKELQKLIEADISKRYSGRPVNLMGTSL
Sequence of UniProt Q7KZN9 (Q7KZN9 whole entry, looked up): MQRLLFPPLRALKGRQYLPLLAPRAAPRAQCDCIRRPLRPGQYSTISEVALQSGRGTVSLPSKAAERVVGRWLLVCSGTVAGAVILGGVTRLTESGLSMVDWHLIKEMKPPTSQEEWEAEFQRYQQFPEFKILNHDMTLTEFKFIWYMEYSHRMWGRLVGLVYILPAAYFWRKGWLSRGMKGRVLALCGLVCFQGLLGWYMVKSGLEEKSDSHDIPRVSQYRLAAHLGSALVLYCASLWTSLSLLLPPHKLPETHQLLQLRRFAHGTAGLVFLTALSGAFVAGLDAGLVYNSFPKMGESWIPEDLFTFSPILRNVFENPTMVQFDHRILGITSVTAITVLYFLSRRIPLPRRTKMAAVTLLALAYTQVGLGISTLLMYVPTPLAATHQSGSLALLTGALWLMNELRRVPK
Sequence of UniProt O95319 (O95319 whole entry, looked up): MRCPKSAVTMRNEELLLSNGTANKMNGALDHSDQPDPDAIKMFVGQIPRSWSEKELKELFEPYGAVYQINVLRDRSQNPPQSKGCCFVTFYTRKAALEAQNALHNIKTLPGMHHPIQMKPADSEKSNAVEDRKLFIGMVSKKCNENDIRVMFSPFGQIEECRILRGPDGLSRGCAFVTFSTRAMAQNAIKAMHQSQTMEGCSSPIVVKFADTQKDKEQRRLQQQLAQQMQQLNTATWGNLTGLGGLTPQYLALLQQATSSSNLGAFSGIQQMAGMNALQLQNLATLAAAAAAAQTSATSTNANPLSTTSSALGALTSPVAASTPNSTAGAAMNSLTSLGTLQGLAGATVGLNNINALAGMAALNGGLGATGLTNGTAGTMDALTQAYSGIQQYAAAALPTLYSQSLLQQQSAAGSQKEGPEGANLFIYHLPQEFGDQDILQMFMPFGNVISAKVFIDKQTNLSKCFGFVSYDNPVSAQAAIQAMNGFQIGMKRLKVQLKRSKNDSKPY
Sequence of UniProt Q8NHZ8 (Q8NHZ8 whole entry, looked up): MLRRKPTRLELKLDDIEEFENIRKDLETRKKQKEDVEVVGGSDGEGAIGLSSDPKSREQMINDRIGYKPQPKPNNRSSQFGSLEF

Compound in one assay: COc1cc(C(=O)O)ccc1NC(=O)[C@@H]1N[C@@H](CC(C)(C)C)[C@](C#N)(c2ccc(Cl)cc2F)[C@H]1c1cccc(Cl)c1F [idasanutlin]
As to the kind of experiment: log2 fold change, soluble protein after heating vs DMSO (PISA); higher = thermal stabilisation; K562 cells, 10 uM, 30 min; active = over 0.2 and 3.5 SD of the protein, either way, in both replicates (recomputed). The gist of the method:
(§1)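 Quantification of soluble protein used TMTpro 16plex LC-MS/MS, with channel sums equalised. Samples were the supernatant after 21,000xg for 90 min of pooled aliquots from K562 cells (2×10^6 cells/mL) treated with 10 μM compound for 30 min, heated for 3 min over 48°C-58°C, and extracted in PBS with 0.5% NP-40 at 4°C. Values, from duplicates, describe thermal stability against control samples on a log2 fold-change scale.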
For the target CHP1 (UniProt Q99653), the log2 fold change is -0.084.

Turning to CES2 isoform 4 (UniProt O00748), the log2 fold change was 0.053.

CPT2 (UniProt P23786): the log2 fold change was 0.806 (active).

Consider CNN2 (UniProt Q99439), for which the log2 fold change was -0.029.

Turning to CBX5 (UniProt P45973), the log2 fold change was -0.014.

Take CNOT4 isoform 6 (UniProt O95628): the log2 fold change was -0.001.

On to CD55 isoform 7 (UniProt P08174), for which the log2 fold change was 0.038.

Consider CPT1A (UniProt P50416), for which the log2 fold change is 0.086.

Turning to CD81 (UniProt P60033), the log2 fold change was -0.014.

CRK (UniProt P46108): the log2 fold change is 0.061.

As for CSK (UniProt P41240), the log2 fold change was -0.056.

On to CELF2 isoform 3 (UniProt O95319), for which the log2 fold change is -0.044.

With CDK5RAP3 isoform 4 (UniProt Q96JB5), the log2 fold change is -0.091.

For CSNK2A2 (UniProt P19784), the log2 fold change was -0.094.

On to CCZ1 (UniProt P86791), for which the log2 fold change is -0.015.

As to CBR1 (UniProt P16152), the log2 fold change was -0.074.

Consider CHAMP1 (UniProt Q96JM3), for which the log2 fold change was 0.005.

For CHMP4C (UniProt Q96CF2), the log2 fold change is -0.001.

As to CBS (UniProt P35520), the log2 fold change was 0.014.

Consider COX15 (UniProt Q7KZN9), for which the log2 fold change is -0.055.

For the target CDAN1 (UniProt Q8IWY9), the log2 fold change was -0.088.

Regarding CDC26 (UniProt Q8NHZ8), the log2 fold change was -0.053.

COPS3 (UniProt Q9UNS2): the log2 fold change was -0.09.

Consider CALCOCO2 isoform 4 (UniProt Q13137), for which the log2 fold change is 0.014.

On to CASP10 isoform 4 (UniProt Q92851), for which the log2 fold change is -0.049.

Regarding C9orf72 (UniProt Q96LT7), the log2 fold change is -0.026.

For CSNK2A1 (UniProt P68400), the log2 fold change is -0.009.

Regarding CCNB1 (UniProt P14635), the log2 fold change is 0.003.

For the target CHCHD1 (UniProt Q96BP2), the log2 fold change is 0.082.

Regarding CERT isoform 3 (UniProt Q9Y5P4), the log2 fold change is -0.145.

Take CCDC9 (UniProt Q9Y3X0): the log2 fold change is 0.018.

CAMKK2 (UniProt Q96RR4): the log2 fold change was -0.091.

In the case of COMT (UniProt P21964), the log2 fold change was -0.093.

For CCNK isoform 4 (UniProt O75909), the log2 fold change is 0.061.

For the target CDC42BPA isoform 6 (UniProt Q5VT25), the log2 fold change is 0.004.

Regarding C9orf64 (UniProt Q5T6V5), the log2 fold change is -0.062.

Compound in another assay: COc1cc(Nc2ncc3c(n2)-c2ccc(Cl)cc2C(c2c(F)cccc2OC)=NC3)ccc1C(=O)O [alisertib]
The assay is described as above. The gist of the method:
as §1
CHP1 (UniProt Q99653): the log2 fold change was -0.144.

Consider CES2 isoform 4 (UniProt O00748), for which the log2 fold change was 0.023.

With CPT2 (UniProt P23786), the log2 fold change was -0.067.

Turning to CNN2 (UniProt Q99439), the log2 fold change was -0.007.

For CBX5 (UniProt P45973), the log2 fold change is -0.062.

For CNOT4 isoform 6 (UniProt O95628), the log2 fold change is -0.036.

Regarding CD55 isoform 7 (UniProt P08174), the log2 fold change is -0.144.

Regarding CPT1A (UniProt P50416), the log2 fold change was 0.235.

As for CD81 (UniProt P60033), the log2 fold change is -0.007.

As for CRK (UniProt P46108), the log2 fold change is -0.107.

As to CSK (UniProt P41240), the log2 fold change is -0.018.

Turning to CELF2 isoform 3 (UniProt O95319), the log2 fold change was -0.122.

In the case of CDK5RAP3 isoform 4 (UniProt Q96JB5), the log2 fold change was -0.001.

For the target CSNK2A2 (UniProt P19784), the log2 fold change is 0.001.

With CCZ1 (UniProt P86791), the log2 fold change is -0.072.

As for CBR1 (UniProt P16152), the log2 fold change was -0.036.

As to CHAMP1 (UniProt Q96JM3), the log2 fold change is 0.006.

Consider CHMP4C (UniProt Q96CF2), for which the log2 fold change is 0.037.

As for CBS (UniProt P35520), the log2 fold change is -0.073.

As for COX15 (UniProt Q7KZN9), the log2 fold change was -0.054.

Take CDAN1 (UniProt Q8IWY9): the log2 fold change is -0.041.

Consider CDC26 (UniProt Q8NHZ8), for which the log2 fold change is -0.023.

As to COPS3 (UniProt Q9UNS2), the log2 fold change was -0.012.

CALCOCO2 isoform 4 (UniProt Q13137): the log2 fold change is 0.

As for CASP10 isoform 4 (UniProt Q92851), the log2 fold change is 0.009.

Turning to C9orf72 (UniProt Q96LT7), the log2 fold change is 0.062.

Take CSNK2A1 (UniProt P68400): the log2 fold change is -0.073.

Consider CCNB1 (UniProt P14635), for which the log2 fold change was -0.061.

With CHCHD1 (UniProt Q96BP2), the log2 fold change is -0.077.

CERT isoform 3 (UniProt Q9Y5P4): the log2 fold change was -0.064.

For the target CCDC9 (UniProt Q9Y3X0), the log2 fold change was -0.035.

As for CAMKK2 (UniProt Q96RR4), the log2 fold change was -0.377.

Take COMT (UniProt P21964): the log2 fold change was 0.009.

For CCNK isoform 4 (UniProt O75909), the log2 fold change is -0.013.

Turning to CDC42BPA isoform 6 (UniProt Q5VT25), the log2 fold change was -0.04.

On to C9orf64 (UniProt Q5T6V5), for which the log2 fold change is 0.078.
